# Test results published in PubChem BioAssay (NCATS).
# Inconclusive results are not listed. Where a call stands in place of a potency, no number is given. Active and inactive are the calls of the source. Calls follow the shape of the dose curve; as a rule, active = well fitted curve in the direction sought with a large enough effect; inconclusive = small, poorly fitted or top-dose-only effect, or another doubt; inactive = no such curve, though single readings can be large; an effect the other way counts as inactive or inconclusive.
# Molecular target: Protein phosphatase 1D (Homo sapiens) (UniProt O15297)
# Sequence (O15297 whole entry, looked up): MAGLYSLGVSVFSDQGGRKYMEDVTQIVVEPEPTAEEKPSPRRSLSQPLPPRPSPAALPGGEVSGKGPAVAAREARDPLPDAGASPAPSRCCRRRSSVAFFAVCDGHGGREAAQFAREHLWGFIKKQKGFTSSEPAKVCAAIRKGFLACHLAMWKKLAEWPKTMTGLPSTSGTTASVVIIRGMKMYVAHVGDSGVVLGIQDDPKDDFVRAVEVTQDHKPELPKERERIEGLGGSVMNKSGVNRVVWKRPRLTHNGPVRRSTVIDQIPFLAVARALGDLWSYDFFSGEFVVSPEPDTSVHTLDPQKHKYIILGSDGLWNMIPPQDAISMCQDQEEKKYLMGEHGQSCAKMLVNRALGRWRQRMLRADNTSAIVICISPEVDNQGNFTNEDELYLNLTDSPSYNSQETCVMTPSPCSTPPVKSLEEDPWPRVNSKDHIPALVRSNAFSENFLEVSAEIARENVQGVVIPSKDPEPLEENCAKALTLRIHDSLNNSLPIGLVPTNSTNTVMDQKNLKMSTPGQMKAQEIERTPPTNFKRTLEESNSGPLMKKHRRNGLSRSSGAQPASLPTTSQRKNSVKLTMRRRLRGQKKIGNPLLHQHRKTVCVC
# Assay: Rhodamine-PBP qHTS Assay for Modulators of WT P53-Induced Phosphatase 1 (WIP1) (AID 1347425)
# Conditions: recombinant WIP1, Rhodamine-PBP phosphate fluorescence, real-time; series mostly up to 57.5 µM
# Outline: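 5 nM WIP1 + 10 uM Rh-PBP, 50 mM Tris pH 7.5, 30 mM MgCl2, 1 mM TCEP, 0.1 mM EGTA, BSA; cpds pinned, 1 hr RT; + 10 uM phosphopeptide; fluorescence 1-min reads x 11 min; delta = f1 - f0.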
row,SMILES,outcome
1,COc1ccc(C(=O)c2ccccc2)c(O)c1,inactive
2,CC(C)[C@@H]1CC[C@@H](C)CC1=O,inactive
3,O=C1C(=O)c2ccccc2C(O)=C1C1CCC(c2ccc(Cl)cc2)CC1 (centres undefined),inactive
4,O=C(c1ccc(F)cc1)C1CCN(CCn2c(=S)[nH]c3ccccc3c2=O)CC1,inactive
5,CCCCCCCCCCC[C@@H](C[C@@H]1OC(=O)[C@H]1CCCCCC)OC(=O)[C@H](CC(C)C)NC=O,inactive
6,C[C@@]12C(=O)OC(=O)[C@]1(C)C1CCC2O1,inactive
7,Cc1ccc2c(Br)cc(Br)c(O)c2n1,inactive
8,Cn1c(=O)c2[nH]c(Br)nc2n(C)c1=O,inactive

# Test system: not listed separately
# Assay: Primary qHTS for inhibitors of La Crosse Virus (LACV) - induced cell death in SH-SY5Y cells (AID 1508616);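 also: top concentration of the series differs between compounds; higher means more rescue of cells from virus-induced death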
# Conditions: SH-SY5Y LACV cytopathicity rescue, ATP luminescence, 6 d; series mostly up to 4.29 µM
# Outline: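 Rescue of virus-induced death was read as ATPLite luminescence after 6 days at 37C, scaled between DMSO wells with LACV and without virus. Cells were SH-SY5Y, 6000/well, infected at 0.01 MOI after compound addition.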
row,SMILES,outcome
1,NCCNC(=O)c1ccc(Cl)cn1,inactive
2,COc1ccc(C(=O)c2ccccc2)c(O)c1,inactive
3,OC[C@H]1O[C@@H]2O[C@H]3[C@H](O)[C@@H](O)[C@@H](O[C@H]4[C@H](O)[C@@H](O)[C@@H](O[C@H]5[C@H](O)[C@@H](O)[C@@H](O[C@H]6[C@H](O)[C@@H](O)[C@@H](O[C@H]7[C@H](O)[C@@H](O)[C@@H](O[C@H]8[C@H](O)[C@@H](O)[C@@H](O[C@H]1[C@H](O)[C@H]2O)O[C@@H]8CO)O[C@@H]7CO)O[C@@H]6CO)O[C@@H]5CO)O[C@@H]4CO)O[C@@H]3CO,inactive
4,CC(C)[C@@H]1CC[C@@H](C)CC1=O,inactive
5,O=C(O)C1(C(=O)O)CCC1.[NH2-].[NH2-].[Pt+2],inactive
6,NS(=O)(=O)Cc1noc2ccccc12,inactive
7,NC(=O)n1c(O)c(C(=O)c2cccs2)c2cc(Cl)ccc21,inactive
8,CN1CCN(c2c(F)cc3c(=O)c(C(=O)O)cn4c3c2SCC4)CC1,inactive
9,CCNC(=O)NCc1cccc(Cl)c1,inactive
10,CC(C)Cc1ccc(CC(=O)O)cc1,inactive
11,CN(C)CCOC(c1ccc(Cl)cc1)c1ccccn1 (centres undefined),inactive
12,CCOc1ccccc1C(N)=O,inactive
13,CN(Cc1ccc(C(C)(C)C)cc1)Cc1cccc2ccccc12,inactive
14,CCCCNc1ccc(C(=O)OCCOCCOCCOCCOCCOCCOCCOCCOCCOC)cc1,inactive
15,C=C[C@@]1(C)CC(=O)[C@]2(O)[C@@]3(C)[C@@H](O)CCC(C)(C)[C@@H]3[C@H](O)[C@H](OC(C)=O)[C@@]2(C)O1,inactive
16,CC(C)CCCC(C)N (centres undefined),inactive

row,SMILES,outcome
1,FC(F)(F)C(F)(F)C(F)(F)C(F)(F)C(F)(F)C(F)(F)C(F)(F)C(F)(F)Br,inactive
2,O=C(Nc1ccccc1)OCC(CN1CCCCC1)OC(=O)Nc1ccccc1 (centres undefined),inactive
3,O=C(CN1CCN(Cc2ccc3c(c2)OCO3)CC1)N1c2ccccc2Sc2ccccc21,inactive
4,CCNC(=O)/C=C/c1cccc(Br)c1,inactive
5,CCOc1ccc(NC(C)=O)cc1,inactive
6,CC(=O)Nc1ccc(CC(=O)O)cc1,inactive
7,O=S(c1cc(Cl)cc(Cl)c1O)c1cc(Cl)cc(Cl)c1O,inactive
8,CCC1NC(=O)c2cc(S(N)(=O)=O)c(Cl)cc2N1 (centres undefined),inactive
9,CC1(C)OC[C@@H]2O[C@@]3(C(=O)O)OC(C)(C)O[C@H]3[C@@H]2O1,inactive
10,Cn1c(=O)c2[nH]c(Br)nc2n(C)c1=O,inactive
11,Cc1ccccc1OCC(O)CO (centres undefined),inactive
12,NC(=O)c1ccccc1O,inactive
13,CN(C)CCOC(=O)C(c1ccccc1)C1(O)CCCC1 (centres undefined),inactive
14,O=C(NC1CCN(CCc2c[nH]c3ccccc23)CC1)c1ccccc1,inactive
15,CN(C)CCN1C(=O)c2ccccc2N(C)c2ccccc21,inactive

# Molecular target: Calcium and integrin-binding protein 1 (Homo sapiens) (UniProt Q99828)
# Sequence (Q99828 whole entry, looked up): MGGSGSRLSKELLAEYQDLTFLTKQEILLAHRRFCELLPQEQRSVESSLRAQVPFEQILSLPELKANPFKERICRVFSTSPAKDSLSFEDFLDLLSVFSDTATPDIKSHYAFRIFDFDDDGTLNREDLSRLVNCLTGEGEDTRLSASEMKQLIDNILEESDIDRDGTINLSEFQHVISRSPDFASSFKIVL
# Assay: Primary qHTS for Identification of Calcium Integrin Binding Protein 1 (CIB1) Competitor (AID 1508620);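 also: GST tagged CIB1 binding a fluorescein labelled alphaIIb integrin peptide tracer; top concentration of the series differs between compounds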
# Conditions: CIB1-GST / FITC-alphaIIb peptide fluorescence polarization; series mostly up to 114 µM
# Outline: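 Fluorescence polarization competition: CIB1-GST (1 uM final) preincubated with compound 15 min at room temperature, then FITC-labeled alphaIIb peptide (100 nM final) added for another 15 min. Polarization read at Ex 480/Em 540.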
row,SMILES,Potency
1,NCCNC(=O)c1ccc(Cl)cn1,inactive
2,COc1ccc(C(=O)c2ccccc2)c(O)c1,inactive
3,OC[C@H]1O[C@@H]2O[C@H]3[C@H](O)[C@@H](O)[C@@H](O[C@H]4[C@H](O)[C@@H](O)[C@@H](O[C@H]5[C@H](O)[C@@H](O)[C@@H](O[C@H]6[C@H](O)[C@@H](O)[C@@H](O[C@H]7[C@H](O)[C@@H](O)[C@@H](O[C@H]8[C@H](O)[C@@H](O)[C@@H](O[C@H]1[C@H](O)[C@H]2O)O[C@@H]8CO)O[C@@H]7CO)O[C@@H]6CO)O[C@@H]5CO)O[C@@H]4CO)O[C@@H]3CO,inactive
4,CC(C)[C@@H]1CC[C@@H](C)CC1=O,inactive
5,O=C(O)C1(C(=O)O)CCC1.[NH2-].[NH2-].[Pt+2],inactive
6,O=C1C(=O)c2ccccc2C(O)=C1C1CCC(c2ccc(Cl)cc2)CC1 (centres undefined),inactive
7,NS(=O)(=O)Cc1noc2ccccc12,inactive
8,NC(=O)n1c(O)c(C(=O)c2cccs2)c2cc(Cl)ccc21,inactive
9,CN1CCN(c2c(F)cc3c(=O)c(C(=O)O)cn4c3c2SCC4)CC1,inactive
10,O=C(c1ccc(F)cc1)C1CCN(CCn2c(=S)[nH]c3ccccc3c2=O)CC1,inactive
11,CCNC(=O)NCc1cccc(Cl)c1,inactive
12,CC(C)Cc1ccc(CC(=O)O)cc1,inactive
13,CN(C)CCOC(c1ccc(Cl)cc1)c1ccccn1 (centres undefined),inactive
14,CCOc1ccccc1C(N)=O,inactive
15,CN(Cc1ccc(C(C)(C)C)cc1)Cc1cccc2ccccc12,inactive
16,CCCCNc1ccc(C(=O)OCCOCCOCCOCCOCCOCCOCCOCCOCCOC)cc1,inactive
17,C=C[C@@]1(C)CC(=O)[C@]2(O)[C@@]3(C)[C@@H](O)CCC(C)(C)[C@@H]3[C@H](O)[C@H](OC(C)=O)[C@@]2(C)O1,inactive
18,CC(C)CCCC(C)N (centres undefined),inactive

row,SMILES,Potency
1,FC(F)(F)C(F)(F)C(F)(F)C(F)(F)C(F)(F)C(F)(F)C(F)(F)C(F)(F)Br,inactive
2,O=C(Nc1ccccc1)OCC(CN1CCCCC1)OC(=O)Nc1ccccc1 (centres undefined),inactive
3,O=C(CN1CCN(Cc2ccc3c(c2)OCO3)CC1)N1c2ccccc2Sc2ccccc21,inactive
4,CCCCCCCCCCC[C@@H](C[C@@H]1OC(=O)[C@H]1CCCCCC)OC(=O)[C@H](CC(C)C)NC=O,inactive
5,CCNC(=O)/C=C/c1cccc(Br)c1,inactive
6,CC(=O)Nc1ccc(CC(=O)O)cc1,inactive
7,C[C@@]12C(=O)OC(=O)[C@]1(C)C1CCC2O1,inactive
8,O=S(c1cc(Cl)cc(Cl)c1O)c1cc(Cl)cc(Cl)c1O,inactive
9,Cc1ccc2c(Br)cc(Br)c(O)c2n1,inactive
10,CCC1NC(=O)c2cc(S(N)(=O)=O)c(Cl)cc2N1 (centres undefined),inactive
11,CC1(C)OC[C@@H]2O[C@@]3(C(=O)O)OC(C)(C)O[C@H]3[C@@H]2O1,inactive
12,Cn1c(=O)c2[nH]c(Br)nc2n(C)c1=O,inactive
13,Cc1ccccc1OCC(O)CO (centres undefined),inactive
14,NC(=O)c1ccccc1O,inactive
15,CN(C)CCOC(=O)C(c1ccccc1)C1(O)CCCC1 (centres undefined),inactive
16,O=C(NC1CCN(CCc2c[nH]c3ccccc23)CC1)c1ccccc1,inactive
17,CN(C)CCN1C(=O)c2ccccc2N(C)c2ccccc21,inactive
